# The panel holds about 83,000 compounds, 20% with a hit somewhere; the sample as a whole holds those more often.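 Single-concentration screen, 48 h exposure, 96-well plates. Endpoint: percent growth. Below 10 = active.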 Unmarked numbers belong to inactive results.
# System: NCI-H23 lung
# Experiment: NCI-60 one-dose screen, 48 h (100 = growth as untreated, 0 = no growth, -100 = all killed)
# Conditions: 10 µM unless noted
row,Compound,growth
1,CCOC(=O)c1cc(C(=O)c2cc(OC)cc(OC)c2)n2ncccc12,45.8%
2,CO[C@H]1/C=C/O[C@@]2(C)Oc3c(C)c(O)c4c(O)c(c5c(nc6cc(C)ccn65)c4c3C2=O)NC(=O)/C(C)=C\C=C\[C@H](C)[C@H](O)[C@@H](C)C(O)[C@@H](C)[C@H](OC(C)=O)[C@@H]1C (stereo partly drawn),99.6%
3,CN1CCN(Cn2nc(-c3cc(Cl)cc(Cl)c3Cl)oc2=S)CC1,90%
4,COC1=C(OC)C(=O)C(CCCCCCCCCCO)=C(C)C1=O,35.2%
5,COCCn1cc(-c2nc(-c3cc4cccnc4n3C)cs2)c2cc(OC)ccc21,32.6%
6,O=C(/C=C/c1ccc(Cl)cc1)c1ccc(-n2cc(CN3CCN(c4cc5c(cc4F)c(=O)c(C(=O)O)cn5C4CC4)CC3)nn2)cc1,85.4%
7,Cc1ccc(S(=O)(=O)c2nc(-c3ccccc3)oc2S(C)=O)cc1 (stereo not drawn),63.6%
8,CNC(=O)c1cc(Oc2ccc3nc(NC(=O)Nc4ccc(F)cc4F)sc3c2)ccn1,47%
9,CCCCN(CCC#N)C(N)=O,115%
10,COc1cccc(/C=C2\CCc3ccccc3C2=O)c1,83.6%
11,C#Cc1c(I)n(C2OC(CO[Si](C)(C)C(C)(C)C)C3OC(C)(C)OC32)c(=O)[nH]c1=O (stereo not drawn),85.7%
12,COc1cc(/C=C2\C(=O)N(CCOc3cc(O)c4c(=O)cc(-c5ccccc5)oc4c3)c3ccccc32)cc(OC)c1O,77.6%
13,O=C1c2ccccc2-c2c1c1ccncc1c(=O)n2CCCn1ccnc1,51.8%
